BCR signal inh – blocks chronic active B-cell receptor signaling; ABC-DLBCL IkBa-CBG/CBR reporter, luminescence ratio, 4 h; Potency, µM (doses to about 46.1 µM), most hits filed as inhibitors; actives 0.05% (n = 340,000); active = well fitted inhibition curve with a large enough effect in the signal ratio, with a control signal flat, not every such curve was filed as active; inconclusive = small, poorly fitted or top-dose-only effect, or effect the other way, or a change in a side signal; the % refers to the signal ratio
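TMD8 ABC-DLBCL cells carrying doxycycline-inducible green luciferase fused to IkappaBalpha plus unfused red luciferase were exposed to compounds (up to 46 uM) for 4 hrs at 37C. Activity came from the overlap-corrected green/red luminescence ratio.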
MCF10A rerep – induces DNA re-replication in MCF 10a normal breast cells | MCF 10A DNA re-replication, Hoechst nuclear intensity, 48 h | Potency, µM (highest dose often 46.1 µM), hits mostly activators | actives 2.9% (n = 350,000) | AID 624296; note: nearly all actives have a fitted effect of over 50% in size
TDP1 cell noCPT – qHTS for Inhibitors of human tyrosyl-DNA phosphodiesterase 1 (TDP1): qHTS in cells in absence of CPT. DT40 Tdp1-/- hTDP1 cells, no CPT, ATP luminescence, 48 h. Potency, µM (highest dose often 46.2 µM), usual class: inhibitors. actives 15% (n = 420,000). AID 686978, 2013; note: nearly all actives have a fitted effect of over 55% in size
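Readout: luminescence from CellTiter-Glo after 30 min in the dark at RT. Cells: DT40 Tdp1-/- with stable hTDP1, 400/well. Exposure: compounds alone, ≥48 hr, 37 °C.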
TDP1 cell CPT – DT40-hTDP1 cell growth loss with CPT; chicken DT40 Tdp1-/-;hTDP1 cells + 20 nM CPT, ATP luminescence, 48 h; Potency, µM (highest dose often 46.2 µM), most hits filed as inhibitors; actives 12% (n = 420,000); note: nearly all actives have a fitted effect of over 55% in size
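Chicken DT40 Tdp1-/- cells stably complemented with human TDP1 were seeded at 400 cells/well in medium containing 20 nM camptothecin, exposed to pin-transferred compounds, and grown at 37 °C for at least 48 hr. Viability was read as ATP luminescence.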
SW480 rerep – induces DNA re-replication in SW480 colon adenocarcinoma cells; Potency, µM (series often up to 46.1 µM), actives largely listed as activators; actives 1.8% (n = 340,000); SW480 DNA re-replication, Hoechst DNA content imaging, 48 h; note: nearly all actives have a fitted effect of over 55% in size
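Compounds, transferred as 23 nL by pin tool, were incubated with cells for 48 hr; DNA content per nucleus was then quantified by Hoechst staining and fluorescence plate imaging.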
IL1B secr inh – inflammasome signaling inhibition, IL-1 beta readout | THP-1 LPS/ATP IL-1B secretion, AlphaLISA, 16 h; active compounds read low | activity change, % at 57.5 µM | actives 4.7% (n = 360,000); in the data active = activity change below about -50%; inconclusive = mostly about -30% to -49%
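THP-1 cells pretreated 1 hr with compounds (up to 57.5 uM final), then stimulated with LPS (250 ng/mL final) plus ATP (1.25 mM final); secreted IL-1B measured by AlphaLISA after 16 hr, decreased signal indicating inhibition.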
Large screens that a line does not name were inactive. Hits are enriched below; roughly 19% of the tested compounds scored in any of these assays. Unless noted, calls come from the whole dose curve; as a rule, active = well fitted curve in the direction sought with a large enough effect; inconclusive = small, poorly fitted or top-dose-only effect, or another doubt; inactive = no such curve, though single readings can be large; an effect the other way counts as inactive or inconclusive.

Clc1ccc2nc(CSc3nnc(-c4c[nH]c5ccccc45)o3)cn2c1	none (no result: BCR signal inh)
COCCN1CCN(c2c3c(nc4cc(-c5cccc(F)c5)nn24)CCC3)CC1	TDP1 cell noCPT 23µM, TDP1 cell CPT inconclusive
COc1cc(C2CC(=O)Nc3c2c(C)nn3-c2nc(C)cc(C)n2)cc(OC)c1O (configuration not stated)	none (no result: BCR signal inh, MCF10A rerep, SW480 rerep, IL1B secr inh)
CCOc1cc(C(=O)Nc2cc3c(cc2N2CCCC2)n(C)c(=O)c(=O)n3C)cc(OCC)c1OCC	none (no result: BCR signal inh, MCF10A rerep, SW480 rerep, IL1B secr inh)
NC(=O)CN(c1ccc(Oc2ccccc2)cc1)S(=O)(=O)c1ccccc1	TDP1 cell noCPT inconclusive, TDP1 cell CPT 21µM
O=S1(=O)C=C(Sc2nnc(-c3ccccc3)o2)c2ccccc21	BCR signal inh inconclusive, MCF10A rerep inconclusive, TDP1 cell noCPT 0.58µM, TDP1 cell CPT 0.52µM, SW480 rerep 0.58µM, IL1B secr inh -102
Cc1ccccc1Cc1c(C)nc2c(-c3ccccc3)c(C)[nH]n2c1=O	TDP1 cell noCPT 20.6µM, TDP1 cell CPT inconclusive (no result: BCR signal inh, MCF10A rerep, SW480 rerep, IL1B secr inh)
CCN1C/C(=C/c2ccc(OC)c(O)c2)C(=O)/C(=C/c2ccc(OC)c(O)c2)C1	BCR signal inh inconclusive, MCF10A rerep inconclusive, TDP1 cell noCPT 12µM, TDP1 cell CPT 13µM, SW480 rerep inconclusive, IL1B secr inh -72
COc1cccc(C2=NOC(C(=O)Nc3cccnc3Cl)C2)c1OC (configuration not stated)	none
OCC1OC(c2ccccc2)OC2COC(c3ccccc3)OC12 (configuration not stated)	none (no result: BCR signal inh)
COc1cccc2c(=O)cc(C)n(CC(=O)Nc3ccc(C)c(C)c3)c12	TDP1 cell noCPT 14.6µM, TDP1 cell CPT inconclusive
COc1ccc(/C=C/C(=O)Nc2cccnc2Cl)cc1	BCR signal inh inconclusive
Cc1nc(N2CCCCCC2)c2ccccc2n1	TDP1 cell noCPT 20.6µM, TDP1 cell CPT inconclusive
c1ccc2nc(N3CCOCC3)c(N3CCCC3)nc2c1	none (no result: BCR signal inh)
Cc1ccc(Nc2ccc(C(=O)N3CCCC3)cn2)c(C)c1	BCR signal inh inconclusive, TDP1 cell noCPT 26µM, TDP1 cell CPT inconclusive
COCCCNC(=O)c1ccc(Cn2c(=O)c3ccccc3n(Cc3ccccc3C#N)c2=O)cc1	BCR signal inh inconclusive, MCF10A rerep 23.1µM, TDP1 cell noCPT inconclusive, TDP1 cell CPT 16.4µM
CCC(C)(C)NC(=O)C(c1ccc(F)cc1)N(Cc1ccco1)C(=O)c1cnccn1 (configuration not stated)	IL1B secr inh -83.2
COc1ccc(C2=NOC(C(=O)NCc3cccs3)C2)cc1 (configuration not stated)	BCR signal inh inconclusive, MCF10A rerep 9.2µM, TDP1 cell noCPT 2.9µM, TDP1 cell CPT 5.2µM
Cc1ccc(N(O)C(=O)NCCCCNC(=O)N(O)c2ccc(C)cc2)cc1	MCF10A rerep inconclusive
CC1(C(=O)NCc2ccc(C(F)(F)F)cc2)CCN1Cc1cc2ccccc2o1 (configuration not stated)	TDP1 cell noCPT 18µM, TDP1 cell CPT 21µM (no result: BCR signal inh, MCF10A rerep, SW480 rerep)
CC1CCC2(CC1)NC(=O)N(CC(=O)Nc1cccc(S(=O)(=O)N3CCCC3)c1)C2=O (configuration not stated)	TDP1 cell noCPT inconclusive, TDP1 cell CPT inconclusive
COc1cc(OC)c(NC(=O)c2c(C)oc3nc(C)nc(N4CCOCC4)c23)cc1Cl	none (no result: BCR signal inh, MCF10A rerep, SW480 rerep, IL1B secr inh)
Cc1nc(N2CCCCC2C)c2c(C)c(C(=O)Nc3ccccc3C(F)(F)F)sc2n1 (configuration not stated)	TDP1 cell noCPT inconclusive, TDP1 cell CPT inconclusive
O=C(CN1C(=O)COc2ccccc2C1=O)c1ccc2c(c1)OCCO2	none
Cc1nn(C)c(C)c1S(=O)(=O)N(CC(=O)NCCc1ccc(Cl)cc1)c1ccc(C(C)C)cc1	TDP1 cell noCPT 15µM, TDP1 cell CPT 16µM (no result: BCR signal inh, MCF10A rerep, SW480 rerep, IL1B secr inh)
CC(C)C[C@H](NC(=O)c1nc[nH]c1C(=O)NCC(=O)OC(C)(C)C)C(=O)OC(C)(C)C	BCR signal inh inconclusive, TDP1 cell noCPT inconclusive, TDP1 cell CPT inconclusive
Brc1cc2c(cc1C1Nc3ccccc3C3C=CCC31)OCO2 (configuration not stated)	MCF10A rerep inconclusive, SW480 rerep 16.4µM
O=C(CCCCCNC(=O)c1ccccc1Br)N=Nc1c(O)[nH]c2ccccc12	TDP1 cell noCPT inconclusive, TDP1 cell CPT 21µM
COCc1c(C(=O)N2CC3CCC2C3)cnn1-c1nccc(-c2ccccc2OC)n1 (configuration not stated)	none (no result: BCR signal inh, MCF10A rerep, SW480 rerep, IL1B secr inh)
CCOC(=O)Cn1nc(NC(=O)c2ccc(C(=O)OC)cc2)cc1C	MCF10A rerep inconclusive, TDP1 cell noCPT inconclusive, TDP1 cell CPT inconclusive, IL1B secr inh -96
CCC(=O)Nc1nc2ccc3nc(C)sc3c2s1	MCF10A rerep inconclusive, TDP1 cell noCPT 20.6µM, TDP1 cell CPT inconclusive
CN(CC(=O)Nc1ccc(Cl)cc1)C(=O)CCC1CCCC1	none
COc1ccccc1N1CCN(C(=O)C(C)N(c2ccc(C)cc2)S(C)(=O)=O)CC1 (configuration not stated)	TDP1 cell noCPT inconclusive, TDP1 cell CPT inconclusive
O=C(NCC1CCCO1)c1ccc2c(c1)N(Cc1ccc(Cl)cc1)CCS2 (configuration not stated)	TDP1 cell noCPT 23µM, TDP1 cell CPT inconclusive, IL1B secr inh inconclusive (no result: BCR signal inh, MCF10A rerep, SW480 rerep)
CC(C)Cn1c(SC(C)C(=O)Nc2ccc(N3CCOCC3)cc2)nc2ccccc21 (configuration not stated)	BCR signal inh inconclusive, TDP1 cell noCPT inconclusive
CC1(C)CC(=O)c2c(O)cc(OCC(=O)N3CCN(c4ccc(F)cc4)CC3)cc2O1	TDP1 cell noCPT inconclusive, TDP1 cell CPT inconclusive, IL1B secr inh -55
COc1ccc(-n2ncc3c(NC(C)(C)CO)ncnc32)cc1	none (no result: MCF10A rerep, SW480 rerep, IL1B secr inh)
CC(C)(C)OC(=O)N1CCC(c2c(C(=O)NCc3ccccn3)cnn2-c2ccccc2Cl)CC1	TDP1 cell CPT inconclusive (no result: BCR signal inh, MCF10A rerep, SW480 rerep, IL1B secr inh)
CCN(CC)c1ccc(-c2nn3c(-c4n[nH]c5c4CCC5)nnc3s2)cc1	BCR signal inh inconclusive, MCF10A rerep 1.46µM, TDP1 cell noCPT 0.651µM, TDP1 cell CPT 0.92µM, SW480 rerep 1.84µM
Nc1sc2c(c1C(=O)NCCc1ccccc1)CCC2	none
